From PubChem
Cruzain noTriton = qHTS Assay for Promiscuous and Specific Inhibitors of Cruzain (without detergent); Potency, µM, most hits filed as inhibitors; hit rate 2.3% among 200,000; Cruzipain (Trypanosoma cruzi), P25779; purified cruzain, Z-FR-AMC fluorescence, no detergent; AID 1476, 2009; note: nearly all actives have a fitted effect of over 40% in size
Target sequence (P25779 123-467 limits assumed): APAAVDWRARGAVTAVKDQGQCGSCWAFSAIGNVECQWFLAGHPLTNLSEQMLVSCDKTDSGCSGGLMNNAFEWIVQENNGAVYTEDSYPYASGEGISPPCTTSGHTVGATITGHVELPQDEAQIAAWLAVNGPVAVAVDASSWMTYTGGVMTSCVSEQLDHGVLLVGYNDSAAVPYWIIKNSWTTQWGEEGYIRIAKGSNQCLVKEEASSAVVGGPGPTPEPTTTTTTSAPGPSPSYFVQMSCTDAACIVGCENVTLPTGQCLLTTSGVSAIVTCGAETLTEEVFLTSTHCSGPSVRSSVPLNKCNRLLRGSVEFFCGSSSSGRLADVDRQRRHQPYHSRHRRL
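Purified cruzain at 1.5 nM, pre-incubated 15 min with compound at room temperature in 100 mM sodium acetate pH 5.5, 5 mM DTT, 0.00005% Triton X-100. Reaction started with 2 uM Z-FR-AMC; AMC fluorescence increase over 60 s gives rate.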
Cruzain inh Det = qHTS Assay for Promiscuous and Specific Inhibitors of Cruzain (with detergent) | Cruzipain (Trypanosoma cruzi), P25779 | hit rate 0.43% among 200,000 | AID 1478, 2009 | Potency, µM, actives largely listed as inhibitors | purified cruzain, Z-FR-AMC fluorescence, 0.01% Triton; note: nearly all actives have a fitted effect of over 40% in size
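Sodium acetate buffer (100 mM, pH 5.5) containing 5 mM DTT and 0.01% Triton X-100 hosted 1.5 nM cruzain and test compound for 15 min at room temperature. Cleavage of 2 uM Z-FR-AMC was then tracked by fluorescence.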
Hits are given with their value; . = inactive; ? = inconclusive; ! = repeats disagree. A selection: hits, their analogues and other compounds. The true share with any hit is near 2.5%. Calls come from the whole dose curve; as a rule, active = well fitted curve in the direction sought with a large enough effect; inconclusive = small, poorly fitted or top-dose-only effect, or another doubt; inactive = no such curve, though single readings can be large; an effect the other way counts as inactive or inconclusive.

SMILES	Cruzain noTriton	Cruzain inh Det
COc1cc(CN2CCCCC2)cc2cc(C(=O)O)c(=O)oc12	.	.
COc1ccc(NS(=O)(=O)c2ccc(N/N=C/c3ccc(N4CCOCC4)cc3)c([N+](=O)[O-])c2)cc1	25.1µM	.
O=C(CNc1ccc2c(c1)OCO2)N/N=C\c1cn(Cc2ccccc2)c2ccccc12	12.6µM	.
Cc1ccc2c(Sc3ccc(Cl)cc3)c(C(=O)N3CCC(C)CC3)[nH]c2c1	.	.
NNc1nc(Nc2ccccc2)nc(N2CCCCC2)n1	12.6µM	.
O=C(Cn1cc(SCc2ccccc2F)c2ccccc21)N1CCCCCC1	.	.
CCOC(=O)c1sc2ccccc2c1S(=O)(=O)N1CCN(c2cccc(C)c2C)CC1	12.6µM	.
O=C(Nc1ccccc1N1CCN(c2ccccc2)CC1)C12CC3CC(CC(C3)C1)C2	25µM	.
CCN1CCN(c2oc(/C=C/c3cc(OC)c(OC)c(OC)c3)nc2C#N)CC1	.	.
N#C/C(=C\c1ccc(-c2ccc(C(=O)O)cc2)o1)C(=O)Nc1ccccc1C(=O)O	.	.
O=S(=O)(c1ccc2[nH]c3c(c2c1)CCCCC3)N1CCN(c2ccccc2)CC1	25µM	.
COc1ccc(-c2coc3c(O)c(OC)ccc3c2=O)cc1	.	.
O=C(CNC(=O)c1ccco1)OCC(=O)c1cccc2ccccc12	.	.
CCOC(=O)c1ccc(N2C(=O)c3n[nH]c(-c4cccs4)c3C2c2ccc(C)cc2)cc1 (configuration not stated)	.	.
O=C(O)c1ccccc1-c1c2cc(Br)c(=O)cc-2oc2[c]([Hg])c(O)c(Br)cc12	?	20µM!
Cc1cc2oc(=O)cc(-c3ccccc3)c2c(C)c1-c1sccc1C=O	?	.
N#Cc1c(-c2cccs2)cc(-c2cccnc2)nc1N	.	.
Nc1c(-c2nc(-c3ccncc3)no2)nnn1CC(=O)Nc1ccccc1	.	.
CC(C)CCNS(=O)(=O)c1ccc(-c2ccc(S(=O)(=O)NCCC(C)C)cc2)cc1	10µM	.
COc1ccc(CNC(=O)Cn2nc(N3CCN(c4ccccc4)CC3)ccc2=O)c(OC)c1	?	.
N#Cc1ccccc1NC(=O)C(=O)NCC(c1cccnc1)N1CCN(c2ccccc2)CC1 (configuration not stated)	?	.
CC(=O)c1ccsc1-c1c(C)cc2oc(=O)cc(-c3ccccc3)c2c1C	35.5µM	.
COc1cccc(NS(=O)(=O)c2ccc3[nH]cc(C(=O)NCCc4ccc(C)cc4)c(=O)c3c2)c1	12.6µM	.
CC1(C)C(=O)NC2=C1C(=O)C(=O)c1ccccc12	?	.
CC(C)c1ccc(NC(=O)CSc2nc3c(c(=O)[nH]2)CCC3)cc1	12.6µM	.
SMILES	Cruzain noTriton	Cruzain inh Det
O=C(Nc1ccc2c(c1)CCC2)c1cc(S(=O)(=O)N2CCN(c3ccccc3)CC2)ccc1Cl	3.98µM	.
Oc1ccc2ccccc2c1/C=N/Nc1ccccc1	.	.
Cc1cccc2c1-c1sc(C(=O)NCCc3ccc(Cl)cc3)cc1CO2	25.1µM	.
CC(=O)N/N=C/c1cc(C)n(-c2ccc(Br)cc2)c1C	.	.
CC(CCc1nc2ccccc2s1)(c1ccc(O)cc1)c1ccc(O)cc1	.	.
O=C(NC(=S)Nc1nc2ccccc2s1)c1cccs1	.	.
CCOC(=O)c1ccc(N2C(=O)c3[nH]nc(-c4ccc(OC)cc4)c3C2c2ccc(C)cc2)cc1 (configuration not stated)	25.1µM	.
N#Cc1sc2nc(-c3cccs3)cc(-c3ccc(Cl)cc3)c2c1N	12.6µM	.
Cc1ccc(-c2cc(NC(=O)COc3c(C)cc(C)cc3C)on2)cc1	?	.
Cc1c(/C=C2\SC(=O)N(CC(=O)Nc3ccc4c(c3)OCO4)C2=O)c2ccccc2n1C	?	.
COCC(=O)Nc1nnc(Cc2ccc(OC)cc2)s1	.	.
Cn1ccnc1SCC(=O)c1cc2ccccc2o1	25.1µM	.
CCOc1ccc(NS(=O)(=O)c2ccc3[nH]cc(C(=O)NCCc4ccccc4)c(=O)c3c2)cc1	.	.
COc1ccccc1/C=C\C=N\n1c(-c2ccc(Cl)cc2Cl)n[nH]c1=S	31.6µM	.
O=S(=O)(Nc1cccc(Cl)c1)c1ccc2[nH]c3c(c2c1)CCCCCC3	.	.
CCOc1ccc(NC(=O)CSc2nnc(CC)c(CC)n2)cc1	.	.
N=C(N)S[C@H]1c2ccccc2-c2cc([N+](=O)[O-])ccc21	.	.
O=C(CSc1nnc(CNC(=O)c2ccccc2)n1-c1cccc(Cl)c1)Nc1ccccc1F	.	.
CCCOc1ccc(/C=N/Nc2ccccc2[N+](=O)[O-])c(O)c1	10µM	.
O=C(O)C[C@H]1OCC=C2CN3CC[C@]45c6ccccc6N[C@@H]4[C@H]1[C@H]2C[C@H]35	.	.
CC(C)Cn1c(=O)c2sccc2n2c(CCCC(=O)NCCc3ccc(Cl)cc3)nnc12	.	.
Cc1cc2oc(=O)cc(-c3ccccc3)c2c(C)c1-c1ccc(F)c(Cl)c1	5.62µM	.
CCOC(=O)C1=C(CSc2nc(-c3ccccc3)ccc2C#N)OC(N)=C(C#N)C1c1ccc(OC)cc1 (configuration not stated)	15.8µM	.
CCOC(=O)C(C)Sc1nc(-c2ccccc2)ccc1C#N (configuration not stated)	.	.
CCOC(=O)c1ccc(NC(=O)Nc2ccn(C)n2)cc1	.	.
SMILES	Cruzain noTriton	Cruzain inh Det
COc1cccc(-n2c(SCc3ccccc3C)nc3c([nH]c4ccccc43)c2=O)c1	3.98µM	.
Cc1ccc(NC(=O)Nc2nnc(Cc3ccc([N+](=O)[O-])cc3)s2)cc1	.	.
CCN1CCN(c2oc(/C=C/c3ccc(OC)c(OC)c3)nc2C#N)CC1	20µM	.
Cc1cc(=O)c2c(O)c3c(O)cc(O)c4c5c(O)cc(O)c6c(O)c7c(=O)cc(C)c8c1c2c(c34)c(c65)c78	?	.
Cc1cccc(C)c1NC(=O)Cn1c(=O)n(Cc2ccco2)c(=O)c2ccc(C(=O)NC3CCCC3)cc21	.	.
Cc1ccc2oc(-c3ccccc3C(=O)O)cc(=O)c2c1	.	.
CN(C)CCn1c(CO)nc2c1c(=O)n(C)c(=O)n2C	.	.
CCc1cc2c(=O)[nH]c(Cc3ccc(Cl)cc3)nc2s1	.	.
O=C1CC(c2ccc(F)cc2)Cc2nc(N3CCc4ccccc43)ncc21 (configuration not stated)	?	.
O=C(/C=C/c1ccccc1)Nc1nc(-c2cccs2)ns1	20µM	.
Cn1c(SCC(=O)c2cc3ccccc3o2)nnc1-c1ccccc1	.	.
CCCOc1ccc(-c2nn(-c3ccccc3)cc2/C=C2\SC(N)=NC2=O)cc1C	12.6µM	.
CCOc1ccc(OCC)c(NC(=O)c2csc3c2CCCC3)c1	.	.
CCNc1ncc2nc(-c3cc(F)cc(F)c3)c(=O)n(CCC#N)c2n1	.	.
CCC(Sc1nnc2c3ccccc3n(CC)c2n1)C(=O)Nc1ccc(NC(C)=O)cc1 (configuration not stated)	?	.
CC(=O)c1ccc(N2C(=O)Nc3ccccc3S2(=O)=O)cc1	.	.
O=C1C(Nc2ccccc2)=C(N2CCCCC2)C(=O)c2ccccc21	.	.
CC(C)c1ccc(NS(=O)(=O)c2ccc3[nH]cc(C(=O)NCCc4ccccc4)c(=O)c3c2)cc1	.	.
